Tau fluor cs = counter-screen for tau fibril formation inhibitors. Potency, µM (doses to about 57.7 µM), for inactives: at the highest dose activity change, negative = decrease. AID 1463. tau K18 P301L Alexa594 fluorescence, heparin fibrillization. 280,000 compounds, 0.93% hits; note: nearly all actives have a fitted effect of over 55% in size
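Human tau K18 P301L (15 uM unlabeled, 0.24 uM Alexa 594-labeled) in 100 mM sodium acetate pH 7 with 20 uM heparin, 6 hr at 37 C. ThT 30 uM added, 1 hr ambient; Alexa 594 FP and total fluorescence read at 555/632 nm.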
RORg inh = inhibitors of mouse ROR gamma transcriptional activity; 310,000 compounds, 5.4% hits; Drosophila S2 Gal4-RORgamma UAS-luciferase reporter, 20 h; AID 2551; Potency, µM (titrated, usually from 53.6 µM), for the others: at the top dose activity change, negative = inhibition, hits mostly inhibitors; note: nearly all actives have a fitted effect of over 60% in size
Target sequence (P51450 whole entry, looked up, the tested form may be a part): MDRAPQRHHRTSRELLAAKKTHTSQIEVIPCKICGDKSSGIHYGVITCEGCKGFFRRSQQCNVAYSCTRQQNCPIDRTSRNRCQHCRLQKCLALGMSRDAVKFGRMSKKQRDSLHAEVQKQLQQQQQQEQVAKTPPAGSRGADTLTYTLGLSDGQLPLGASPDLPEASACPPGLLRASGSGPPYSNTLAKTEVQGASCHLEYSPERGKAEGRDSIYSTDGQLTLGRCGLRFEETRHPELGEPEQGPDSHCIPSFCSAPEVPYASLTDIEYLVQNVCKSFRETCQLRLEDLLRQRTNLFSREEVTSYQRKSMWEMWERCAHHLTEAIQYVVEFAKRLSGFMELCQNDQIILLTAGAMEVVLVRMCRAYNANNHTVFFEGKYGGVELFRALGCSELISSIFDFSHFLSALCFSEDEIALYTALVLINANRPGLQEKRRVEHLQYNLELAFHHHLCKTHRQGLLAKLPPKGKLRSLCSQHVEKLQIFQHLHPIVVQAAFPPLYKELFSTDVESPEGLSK
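Schneider cells (Drosophila), stable Gal4 DBD–ROR gamma + UAS-luc; 1 hr cmpd preincubation; Cu2+ induction 700 uM final; 20 hr ambient; luminescence.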
VP16 counter = counter-screen for ROR gamma inhibitors: Gal4-VP16 reporter. Drosophila S2 Gal4-VP16 UAS-luciferase, luminescence, 20 h. Potency, µM (titrated, usually from 53.6 µM), without a hit: at the highest dose activity, negative = inhibition, actives largely listed as inhibitors. 310,000 compounds, 3.5% hits. AID 2546;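 note: Gal4-VP16 expression switched on by copper sulfate through the metallothionein promoter; nearly all actives have a fitted effect of over 50% in size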
Tau fibril ThT = blocks human tau fibril formation measured by thioflavin T; Potency, µM (titrated, usually from 57.4 µM), for inactives: at the highest dose activity, negative = inhibition, actives largely listed as inhibitors; recombinant tau K18 P301L (four-repeat tau fragment), heparin-induced fibrillization, ThT fluorescence; AID 1460; 270,000 compounds, 2.1% hits; note: nearly all actives have a fitted effect of over 55% in size
Target sequence (P10636 561-689 P618L limits assumed): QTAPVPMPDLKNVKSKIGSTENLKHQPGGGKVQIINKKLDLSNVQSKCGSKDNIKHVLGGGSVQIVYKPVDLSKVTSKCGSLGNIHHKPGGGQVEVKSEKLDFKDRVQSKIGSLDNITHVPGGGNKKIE
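Aggregation was driven by heparin (20 uM final) acting on recombinant tau […] bearing P301L in 100 mM sodium acetate pH 7; fibrils were detected with Thioflavin T.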
Tau fibril FP = tau fibrillization inhibition (FP) | P10636 | K18 P301L tau heparin fibrillization, Alexa594 FP, 6 h | Potency, µM (titrated, usually from 57.7 µM), for the others: at the top dose activity, negative = inhibition, hits mostly inhibitors | 280,000 compounds, 0.39% hits; note: nearly all actives have a fitted effect of over 55% in size
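K18 P301L tau (15 uM unlabeled/0.24 uM Alexa 594-labeled, final) + compound + heparin 20 uM final; 100 mM NaOAc pH 7; 6 hr 37 C; ThT 30 uM final added, 1 hr RT; FP ex 555/em 632 nm.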
Starred values were filed as active, the others as inactive; ? = inconclusive; / = no result shown; [ ] = another dose, or the depositor's remark. Sampled rows, rich in hits. Any-hit rate of the full collection: about 7.3%. Calls come from the whole dose curve; as a rule, active = well fitted curve in the direction sought with a large enough effect; inconclusive = small, poorly fitted or top-dose-only effect, or another doubt; inactive = no such curve, though single readings can be large; an effect the other way counts as inactive or inconclusive. % is set by controls: 0 for no effect and ±100 for the full control effect; potency is the fitted concentration of half-maximal effect.

SMILES	Tau fluor cs	RORg inh	VP16 counter	Tau fibril ThT	Tau fibril FP
O=C(Nc1ccc(F)c(Cl)c1)N1CCC(CN2CCc3ccccc3C2)CC1	-3.9%	/	/	2.5%	?
COc1ccc(-n2c(-c3ccc(Br)cc3)n[nH]c2=S)cc1	/	2.24µM*	2.51µM*	/	/
Cc1cc(C)cc(NS(=O)(=O)c2ccc(NC(=S)NC(=O)c3ccc(Br)o3)cc2)c1	?	3.55µM*	7.94µM*	-4.6%	?
Cc1ccc2oc(=O)c(/C=C(\O)C(C)(C)C)nc2c1	-27.5%	5.01µM*	-21.1%	?	-3.5%
CCOC(=O)c1cnc2ccc(OCC)cc2c1N(C)Cc1ccccc1	-10.6%	14.1µM*	?	?	1.4%
CC(=O)N1CCC[C@@]2(CCN(c3ncccn3)C2)C1	/	32.0%	-12.8%	/	/
C#CCOc1c(Br)cc(/C=N/O)cc1OCC	-6.7%	4.6%	-10.1%	1.7%	-11.6%
C=CCn1c(SCC(=O)NCCOC)nc2scc(-c3ccco3)c2c1=O	-17.1%	0.3%	-4.1%	22.4µM*	15.8µM*
Cn1cccc1C(=O)N1CCC[C@@]2(CCN(C(=O)Nc3cccc(C#N)c3)C2)C1	/	-12.7%	1.0%	/	/
O=c1[nH]c(COc2ccccc2)nc2ccccc12	/	24.5%	16.7%	/	/
COc1ccc(-c2n(Cc3ccccc3)c3ccccc3[n+]2Cc2ccccc2)cc1	-3.2%	5.62µM*	5.01µM*	-9.7%	8.2%
O=C(NCc1ccccc1)c1c[nH]c2ccc(S(=O)(=O)Nc3ccc4c(c3)OCCO4)cc2c1=O	10µM*[quencher]	41.6%	-2.4%	-10.0%	?
CCCCOc1ccc(-c2n[nH]c(=S)n2Cc2ccccc2)cc1	/	1.58µM*	?	/	/
O=C(O)c1cc(-c2ccc3ccccc3c2)nc2ccc(F)cc12	/	22.4µM*	-26.7%	/	/
Cc1cc(S(=O)(=O)Nc2ccc(O)c(Sc3nc4ccccc4s3)c2)ccc1Cl	10µM*[quencher]	/	/	?	?
COc1ccc(NC(=S)N2CCN(C/C=C/c3ccccc3)CC2)cc1	-19.8%	?	?	-11.0%	0.0%
COc1cccc(NC(=O)CSc2nc(O)c(C/C=C/c3ccccc3)c(=O)[nH]2)c1	-23.6%	/	/	?	-11.2%
CC1(NC(=O)Nc2cccc3ccccc23)CCS(=O)(=O)C1 (configuration not stated)	/	-3.2%	-0.9%	/	/
COc1cc(CNC(=O)c2sc3ncccc3c2-n2cccc2)cc(OC)c1OC	-18.0%	/	/	-8.0%	-3.9%
CCC(=O)Nc1ccc2nc3c(=O)n(C)c(=O)n(C)c3nc2c1	-7.3%	/	/	-13.6%	-5.0%
Cc1ccc(-c2csc(N3CCN(c4cc5c(cc4Cl)nc(-c4ccncc4)n5CCN4CCCCC4)CC3)n2)cc1	/	8.91µM*	-24.6%	/	/
CCOc1ccc(Cl)cc1S(=O)(=O)N1CCC(C(=O)NCc2ccco2)CC1	/	15.5%	14.5%	/	/
CC(C)(Oc1ccc(C2CCCc3ccccc32)cc1)C(=O)O (configuration not stated)	/	12.8%	3.0%	/	/
Clc1ccc(N2CCN(/N=C/c3ccncc3)CC2)cc1	-8.7%	-1.1%	?	?	-7.6%
CSc1nccc(N2CCN(c3ccc(F)cc3)CC2)n1	-15.2%	?	12.6µM*	?	-2.8%
SMILES	Tau fluor cs	RORg inh	VP16 counter	Tau fibril ThT	Tau fibril FP
O=C(CCN1CCCC1=O)NC1CCCc2c1cnn2-c1ccc(F)cc1F (configuration not stated)	/	?	5.9%	/	/
CCOC(=O)SC1=N/C(=C\c2ccc(N(C)C)cc2)C(=O)S1	-20.7%	12.6µM*	?	4.47µM*	0.6%
CCC(C)n1c(NC(=O)c2ccccc2)c(C#N)c2nc3ccccc3nc21 (configuration not stated)	-14.9%	10µM*	?	?	8.1%
O=C(CSC1=NNC(c2ccccn2)S1)Nc1cccc(Cl)c1 (configuration not stated)	-8.1%	3.55µM*	12.6µM*	/	4.0%
Cc1ccc(NC(=O)CSc2nc3c(oc4ccccc43)c(=O)n2Cc2ccco2)cc1	-23.9%	/	/	-11.2%	-8.3%
COC(=O)C1=C(C)N(CCc2c[nH]c3ccccc23)C(=O)/C1=C\N(C)C	?	-31.1%	7.4%[10 µM]	14.1µM*	-17.5%
Cc1ccc(CNCc2ccc3c(c2)n(C)c(=O)n3C)cc1	-4.8%	/	/	4.3%	-12.0%
CC(C)CCNC(=O)C1CC(=O)N(CCc2ccccc2)C1 (configuration not stated)	/	2.8%	-2.5%	/	/
c1ccc(-c2nc(CSc3n[nH]c(-c4cccs4)n3)cs2)cc1	?	31.6µM*	4.7%	-17.1%	?
O=C(Nc1ccccc1)Nc1cc(Cl)cc(Cl)c1	?	?	?	?	11.2µM*
Cc1ccc(-n2c(CC#N)n[nH]c2=S)c(C)c1	-3.2%[0.0958 µM]	-40.8%	-11.3%	/	-0.8%[0.0958 µM]
CCOCCCNC(=O)c1ccc(Cn2c(=S)[nH]c3c([nH]c4ccc(OC)cc43)c2=O)cc1	-22.4%	-9.7%	2.5%	-16.1%	-12.4%
COc1cccc(N2CCN(c3ncnc4c3[nH]c3ccc(F)cc34)CC2C)c1 (configuration not stated)	17.8µM*[quencher]	?	7.08µM*	?	?
Cc1c(-c2n[nH]c(=S)n2-c2ccc(C(F)(F)F)cc2)nnn1-c1ccccc1	-2.8%	5.62µM*	?	-1.0%	2.2%
CC(C)c1c(C(=O)N/N=C/c2cccs2)nnn1-c1nonc1N	/	?	-88.2%	/	/
O=C(Nc1ccc2c(c1)N(C1CCCC1)C(=O)c1ccccc1S2)c1ccc(F)cc1	-18.8%	/	/	7.1%	-18.0%
COc1ccc(Cl)cc1NC(=O)C(C)n1nnc2sc3c(c2c1=O)CCCC3 (configuration not stated)	-29.3%	/	/	?	-7.8%
COc1ccccc1C(=O)Nc1ccc(-c2cc(C(F)(F)F)nn2-c2ccccc2)cc1	-29.5%	/	/	-7.6%	?
CCOc1ccc(Br)cc1/C=N/NC(=O)c1ccncc1	-2.5%	?	4.9%[0.365 µM]	-8.4%	-0.2%
COc1cc(/C=C(\C#N)C(=O)c2ccc(O)c(O)c2)cc(I)c1O	?	/	/	8.91µM*	3.0%
Cc1nc(NC(=O)c2ccccc2)sc1C	/	?	-15.7%	/	/
CCC[C@@H]1C[C@@]1(CCC)C(NP(=O)(c1ccccc1)c1ccccc1)c1ccc(Cl)cc1 (some centres not stated)	-2.3%	-2.2%	-6.6%	?	3.8%
Cc1ccc(NC(=O)NCc2nc3ccccc3n2C)cc1	/	-36.3%	7.5%	/	/
COc1ccc(S(=O)(=O)N(C)C)cc1NC(=O)CCCSc1ccccc1	/	41.8%	-2.8%	/	/
CC1(C)Cc2ccccc2C(/C(=N\Nc2cccc(Cl)c2)C(N)=O)=N1	?	?	?	14.1µM*	9.4%
S=C(NC12CC3CC(CC(C3)C1)C2)N1CCCC1	4.3%	14.1µM*	?	9.2%	-0.4%
COc1cc2c(cc1OC)C(c1ccc(Cl)cc1)N(c1ccc(C)c(F)c1)C(=O)C2 (configuration not stated)	-11.5%	/	/	?	4.6%
CC1=C(C(=O)OCc2ccccc2)C(c2ccc([N+](=O)[O-])cc2)NC(=O)N1CCCC(=O)O (configuration not stated)	/	-30.0%	3.4%	/	/
O=C(Cn1nc2ccccc2n1)N/N=C/c1cc(Cl)cc([N+](=O)[O-])c1O	?	1.78µM*	14.1µM*	12.6µM*	7.9%
